In PubChem BioAssay AID463215 (Sanford-Burnham Center for Chemical Genomics, 2010) one finds inhibition data, which are given here for 108 compounds.

The whole screen tested about 4,600 compounds, of which about 2,900 (63%) were called active. So high a share suggests a set chosen from earlier hits. Not all results are given here. Values without a mark were called inactive.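 Rule for the calls: active = inhibition of yeast growth at or above a set limit in either of two replicates at 10 µM; inactive = the rest.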

This assay is described as follows: TIM10 isogenic control strain growth inhibition – single concentration, luminescence, S. cerevisiae, counter-screen for tim10-1 synthetic lethality project, confirmation (AID 463215).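 Note: isogenic wild-type TIM10 control yeast grown in succinate dextrose medium; this counterscreen used the strain with wild-type TIM10; 0% = yeast with DMSO and 100% = medium wells lacking yeast.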 Conditions: BacTiter-Glo luminescence, 24 h, at 10 µM, active compounds read high.
Take `COc1ccc(C(=O)COC(=O)c2ccc([N+](=O)[O-])s2)cc1OC`: the inhibition is 81.8% (active). Next, `O=C(NCCN1C(=O)S/C(=C\c2cccnc2)C1=O)c1cccc(OC(F)F)c1`: -9.15%; `C=C(C)COc1ccc(-c2n[nH]c(C)c2-c2ccccc2)c(O)c1`: 40.1% (active); `COc1cccc(CNc2nc(C(F)(F)F)nc3ccccc23)c1`: 27.1%.

As for `Cc1cc(Nc2ccccc2)n(C(=O)c2ccc(N)cc2)n1`, the inhibition is 57.5% (active). `COc1ccc(C(=O)Nc2ccc(-n3nncc3C(C)(C)C)cc2)cc1`: the inhibition is 21.1%. Next, `CC(=NCc1ccc2c(c1)OCO2)C1=C(O)c2ccccc2C1=O`: 66.2% (active); `FC(F)(F)c1cccc(NC(=S)Nc2cccc(Cl)c2)c1`: 26.8%; `CC(C)NC(=O)/C(C#N)=C\c1ccc(N(C)C)c(Br)c1`: 46.6% (active).

Consider `O=C(NCc1ccc2c(c1)OCO2)c1c(O)nc2sccn2c1=O`, for which the inhibition was 27.8%.

As to `COc1ccc2c(CN3CCN(S(=O)(=O)c4cccs4)CC3)cc(=O)oc2c1`, the inhibition was -35.7%. Take `CN(C)CCN(C(=O)C1=COCCO1)c1nc2ccc(Cl)cc2s1`: the inhibition is 69.3% (active). Next, `CCN(CC)c1ccc(/C=N/NC(=O)c2cnccn2)c(O)c1`: 41.4% (active); `Nc1ccccc1SC(C[N+](=O)[O-])c1ccccc1` (stereo not drawn): 53.5% (active); `COc1ccc(C(=O)Nc2ccccc2C(=O)N/N=C/c2ccccc2OC)cc1`: 43.1% (active). The figure for `CC1CC(=S)Nc2ccccc2N1Cc1ccccc1` (stereo not drawn) is -14.8%. Next, `O=C(NCCc1ccc(F)cc1)c1ccc(S(=O)(=O)N2CCCCC2)cc1`: 53.5% (active); `O=C(COC(=O)c1ccc([N+](=O)[O-])o1)NC12CC3CC(CC(C3)C1)C2`: 44.8% (active); `COc1ccc(NC(=O)/C(Cl)=C(/Cl)S(=O)Cc2ccc(C)cc2)cn1` (stereo not drawn): 88% (active). For `Cc1cc(C)c(S(=O)(=O)c2ccccc2)c(OC(=O)c2c(F)cccc2Cl)n1`, the inhibition is -5.1%. The figure for `O=Cc1c(N2CCN(c3cccc(Cl)c3)CC2)nc2ccccn2c1=O` is 17.8%.

With `CCNC(=S)N(CCc1c(C)[nH]c2ccc(C)cc12)Cc1ccco1`, the inhibition was 20.2%. The figure for `Oc1ccc(/C=N/N(Cc2ccccc2)c2ccccc2)cc1` is 28.2%. Next, `CCCc1[nH]nc2c1C(c1ccc(Br)s1)C(C#N)=C(N)O2` (stereo not drawn): 73.4% (active).

Regarding `Cc1ccc(/C=N/NC(=S)NC2CCCCC2)o1`, the inhibition is 11.8%. In the case of `CCCc1nc2c(c(=O)c3ccccc3n2C)c(=O)n1C1CCCCCC1`, the inhibition is -18.1%. The figure for `COc1cc(Br)cc(/C=N/c2ncn[nH]2)c1O` is 35% (active); for `Cc1ccccc1OCC(=O)Nc1ccc(N2CCN(C(=O)C(C)C)CC2)c(Cl)c1` it is 62.8% (active). The figure for `O=C(/C=C/c1cccs1)c1cc(Cl)ccc1OC(=O)N1CCOCC1` is 40.2% (active); for `O=C(Nc1ccc(C(F)(F)F)cc1)c1cccc(-n2cnnn2)c1` it is 23.1%; for `O=C(CCN1CCc2ccccc2C(O)(c2ccccc2)C1)c1ccc2c(c1)OCCO2` (stereo not drawn) it is 46.2% (active).

Turning to `CCc1ccc(OCC(=O)NCC(c2ccc(Cl)cc2)N2CCCCC2)cc1` (stereo not drawn), the inhibition is 44% (active). The figure for `CCOc1ccccc1/C=c1\sc2nc(-c3ccco3)nn2c1=O` is 48.9% (active); for `Cc1[nH]c(=O)c(C(=O)/C=C/c2ccccc2)c2c1CCCC2` it is 38.8% (active); for `O=C(O)c1ccc(N/N=C/c2cn(-c3ccccc3)nc2-c2cccs2)cc1` it is 64.8% (active). With `O=c1[nH]cnc2c1c(-c1ccccc1)cn2-c1ccc(F)cc1`, the inhibition was -25.6%. `CC1CCCCC1NC(=O)/C(C#N)=C/C=C/c1ccccc1[N+](=O)[O-]` (stereo not drawn): the inhibition was 41.3% (active).

Regarding `C[C@@H](NC(=O)OC(C)(C)C)c1nnc(S(=O)(=O)Cc2ccccc2)o1`, the inhibition is 43.6% (active). The figure for `COc1cccc(NC(=O)CSc2nccn(-c3ccc4c(c3)OCCO4)c2=O)c1` is 8.7%; for `O=C(/C=C/Sc1ncn[nH]1)c1ccc(Cl)cc1` it is 79% (active).

With `Cc1ccc(N2C(=O)C3C4C=CC(CC4)C3C2=O)cc1Cl` (stereo not drawn), the inhibition is 0.2%. On to `CCOC(=O)C1Sc2[nH]c(=O)sc2C(c2ccc(Cl)cc2)C1C(=O)OCC` (stereo not drawn), for which the inhibition was 48.2% (active). `Cc1cccc(C2=N/C(=C/c3cccs3)C(=O)O2)c1`: the inhibition was 22%. In the case of `O=C(Nc1cccc(Cl)c1)OCc1ccccn1`, the inhibition is 41.4% (active). With `CC[C@@H]1Cc2cc(O)ccc2C2=C1c1ccc(O)cc1C[C@H]2CC`, the inhibition was 66.3% (active). The figure for `c1ccc(-c2nc(NCc3ccco3)c3ccccc3n2)cc1` is 34% (active); for `COc1ccc(CN(C(=O)CSc2nnc(-c3ccc(OC)c(OC)c3)o2)c2ccc(F)cc2)cc1` it is 19%. The figure for `Fc1ccccc1/C=C1\CCCC2=C1Nc1ncnn1C2c1ccccc1F` (stereo not drawn) is 26.4%; for `COc1ccc(OC)c2sc(NC(=O)C3COc4ccccc4O3)nc12` (stereo not drawn) it is 34.8% (active).

As for `CC(C)c1ccc(NC(=S)NC2CC3C=CC2C3)cc1` (stereo not drawn), the inhibition was 35.2% (active). Consider `Oc1ccccc1-c1cc(-c2ccc(Cl)cc2)n[nH]1`, for which the inhibition was 55.5% (active).

For `Cc1cc(C)nc(S/C=C/C(=O)c2ccccc2)n1`, the inhibition is 60.8% (active). In the case of `Cc1nc(-c2ccc(NC(=O)c3cccs3)cc2)cs1`, the inhibition is -32.7%. The figure for `Cc1csc(NC(=S)Nc2cccc(Cl)c2)n1` is 9.5%; for `Cc1nnnn1/C(=C\c1ccccc1)C(=O)OCC(=O)N1CC2(C)CC1CC(C)(C)C2` (stereo not drawn) it is 50.7% (active); for `Cn1c(-c2sccc2OCc2cccc(C(F)(F)F)c2)n[nH]c1=S` it is 34.8% (active). Next, `COc1ccc(NC(=S)NCC2CCN(c3ccc(OC)cc3)C2)cc1` (stereo not drawn): -5.6%. Turning to `Oc1c(Cl)cc(Cl)c(Cl)c1Cc1c(O)c(Cl)cc(Cl)c1Cl`, the inhibition was 89.8% (active). Regarding `CCN1/C(=C\c2ccc3ccccc3[n+]2CC)Sc2cc(C)ccc21`, the inhibition is 78.1% (active). On to `Cc1ccccc1-c1nc(C#N)c(NCc2ccco2)o1`, for which the inhibition is 11.5%. Consider `N/C(Cc1ccc([N+](=O)[O-])cc1)=N\OC(=O)C1CCCCC1`, for which the inhibition is 49.2% (active). The figure for `OC(CNCC1CCCO1)Cn1c2ccc(Br)cc2c2cc(Br)ccc21` (stereo not drawn) is 51.4% (active); for `CCn1c(/C=C/c2ccc([N+](=O)[O-])o2)nc2ccccc2c1=O` it is 80.8% (active). Next, `O=S(=O)(ON(c1ccccc1)S(=O)(=O)c1ccccc1)c1ccccc1`: -4.35%. Next, `COc1cc(NC(=O)c2cccs2)ccc1NC(=O)c1ccccc1Cl`: 5.7%. Turning to `COC(=O)c1c(NC(=O)COc2ccc(Cl)cc2Cl)sc2c1CC(C)(C)NC2(C)C`, the inhibition is 45.8% (active). The figure for `CN1C(=O)/C(=N/OC(=O)c2ccccc2Br)c2ccccc21` is 61.5% (active); for `CCCCC1(C(=O)OCC)NC(c2ccc(O)cc2)C2C(=O)N(c3ccccc3)C(=O)C21` (stereo not drawn) it is 7%; for `O=C1NC(Nc2nc3ccccc3s2)(C(F)(F)F)C(=O)N1C1CCCCC1` (stereo not drawn) it is 52.6% (active).

As for `CC(C)N(Cc1ccccc1)C(=S)Nc1ccc(OC(F)F)cc1`, the inhibition is -14%.

On to `Fc1ccc(-n2c(Cc3ccccc3)nnc2SCc2nc(-c3ccc(Cl)cc3)no2)cc1`, for which the inhibition is 37.8% (active). Next, `N#CC1(C#N)C(C(=O)C23CC4CC(CC(C4)C2)C3)C12CCOCC2` (stereo not drawn): 26.6%.

With `O=C(Nc1ccc(NC(=O)c2cccs2)cn1)c1ccco1`, the inhibition was 32.2% (active). For `CC(C)Oc1c(Br)cc(Br)cc1/C=N/NC(N)=S`, the inhibition was 23.6%.

As for `CC(/C=N/NC(=O)c1cc(-c2ccc3ccccc3c2)n[nH]1)=C\c1ccco1`, the inhibition is 42.5% (active). With `FC(F)(F)c1cnc(Oc2ccccc2-c2nnc(-c3ccc(Cl)cc3)o2)c(Cl)c1`, the inhibition was 5.25%. As to `CN1CCN(c2ccccc2NC(=O)COc2ccc(C3CCCCC3)cc2)CC1`, the inhibition was 30.4% (active).

On to `N#C/C(=C\c1cccnc1)C(=O)Nc1ccc(SC(F)F)cc1`, for which the inhibition was 42.2% (active).

Consider `Nc1cc(OC(=O)c2ccccc2Br)nn1S(=O)(=O)c1ccccc1`, for which the inhibition was 48% (active). Next, `Cc1cc(N=Nc2ccc3ccccc3c2)ccc1O`: 88.4% (active); `Cc1ccc(-c2nn(C(C)(C)C)c3ncnc(N)c23)cc1`: 54.8% (active); `CC(C)(CCl)C(=O)Nc1ccc(Sc2ccc(F)cc2)cc1`: 41% (active).

For the compound `CCn1c(CSCc2c(Cl)cccc2Cl)n[nH]c1=S`, the inhibition was 35.4% (active). Next, `c1ccc(C2=Nc3cccc4cccc(c34)N2)cc1`: -39.8%; `O=C(Oc1ccc(F)cc1)N1CCOCC1`: -0.9%; `Cc1ccc2nc(N(CCN(C)C)C(=O)C3=COCCO3)sc2c1`: 34.9% (active).

With `C=CS(=O)c1sc(Cl)c(N2CCOCC2)c1[N+](=O)[O-]` (stereo not drawn), the inhibition is 87.5% (active). The figure for `COc1ccc(Nc2cc(C)nc(-n3nc(C)cc3C)n2)cc1` is 34.1% (active); for `CC(=NCc1ccco1)c1c(C(F)(F)F)[nH]n(-c2nc3ccccc3s2)c1=O` it is 57.4% (active). `Cc1cc(C)cc(NC(=S)NCCc2c[nH]c3ccccc23)c1`: the inhibition is -10.2%. The figure for `Cc1[nH]c2ccccc2c1C(=O)COC(=O)c1c(-c2ccccc2)noc1C` is 36.8% (active); for `O=C(CN1CCN(S(=O)(=O)c2ccc3ccccc3c2)CC1)NC(=O)NC1CCCCC1` it is 23.4%.

Regarding `O=C(ON=C1CCN(S(=O)(=O)c2ccccc2)CC1)c1ccc(Cl)cc1`, the inhibition was 62.2% (active).

Turning to `Fc1cccc(Cl)c1CSc1ccc(-c2ccco2)nn1`, the inhibition is 35.9% (active). Consider `COc1ccc(CS(=O)/C(Cl)=C(/Cl)C(=O)Nc2ccc(OC)nc2)cc1` (stereo not drawn), for which the inhibition is 78.3% (active).

Regarding `N#C/C(=C\c1ccccc1C(F)(F)F)C(=O)Nc1ccccc1F`, the inhibition was 46.9% (active). Regarding `Cc1cc(N)n2nc(-c3ccc(C(C)(C)C)cc3)cc2n1`, the inhibition was 9.25%. Turning to `O=C(Nc1ccc(Cl)c(Cl)c1)N1CC=C(c2ccccc2)CC1`, the inhibition was 33.3% (active).

In the case of `CS(=O)(=O)c1sc2nc(-c3ccccc3)cc(-c3ccccc3)c2c1N`, the inhibition is -14.8%. The figure for `N/C(=N\OC(=O)Cc1ccccc1[N+](=O)[O-])c1ccc(Br)cc1` is 53% (active). In the case of `Cc1ccc(-c2noc(CSc3nnc(-c4ccncc4)n3-c3ccc(F)cc3)n2)cc1`, the inhibition was 30.2% (active). As to `O=C(Nc1cccc(Cl)c1)C1CCCN(c2cnccn2)C1` (stereo not drawn), the inhibition is 5.7%. The figure for `CCOC(=O)CNC(=O)CSc1ncccc1-c1nc2ccccc2[nH]1` is 1.05%; for `Cc1ccccc1NCC(=O)N/N=C\c1ccc([N+](=O)[O-])s1` it is 37.2% (active). The figure for `Cc1ccc(-c2ccnc3nc(Sc4ncc(C(F)(F)F)cc4Cl)nn23)cc1` is 29.6%; for `CSC(=S)N/N=C/c1c[nH]c2ccccc12` it is 20.1%; for `Cc1cccc(NC(=S)NCc2ccc3[nH]c4c(c3c2)CCCC4)c1` it is 34.5% (active). The figure for `O=C(Nc1ccc2oc(-c3ccccc3F)nc2c1)c1ccco1` is 62.4% (active).
